According to PubChem BioAssay (NCI):
Compounds without any hit were thinned out: in the full panel of roughly 79,000, 15% have a hit. Cut-off read from the data, not from the text of the source: active = growth inhibition above about 70%; inactive = the rest.

Assays:
[1] = NCI Yeast Anticancer Drug Screen. Data for the rad50 strain (AID 155);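 note: 0% = growth of vehicle-only cultures of the same strain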; settings: S. cerevisiae rad50 strain growth inhibition; at 50.0 µM; hits give high values
Outline: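 Compounds were tested on a yeast strain with an engineered DNA damage repair alteration; the reported value is growth inhibition normalised to vehicle treatment.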

[2] = NCI Yeast Anticancer Drug Screen. Data for the mec2-1 strain (AID 157); settings: S. cerevisiae mec2-1 strain, at 50.0 µM, hits give high values
Outline: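 Strain: mec2-1 (DNA repair/cell cycle alteration). Compound exposure, then growth measured; inhibition expressed relative to vehicle.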

[3] = NCI Yeast Anticancer Drug Screen. Data for the sgs1 mgt1 strain (AID 161);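 note: 0% = growth of cultures given vehicle only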; settings: S. cerevisiae sgs1 mgt1 strain, at 50.0 µM, hits give high values
Outline: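 Test agents were incubated with a DNA-repair-mutant yeast strain. Growth was then read and compared against vehicle-treated controls.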

[4] = NCI Yeast Anticancer Drug Screen. Data for the cln2 rad14 strain (AID 165);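 note: 0% = growth equal to vehicle treated cultures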; settings: S. cerevisiae cln2 rad14 strain, at 50.0 µM, hits give high values
Outline: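 Compounds are applied to the cln2 rad14 yeast strain, and growth is then compared with that of vehicle-treated cultures to give inhibition.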

[5] = NCI Yeast Anticancer Drug Screen. Data for the bub3 strain (AID 167); settings: S. cerevisiae bub3 mutant strain, at 50.0 µM, hits give high values
Outline: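 Growth of a checkpoint-deficient yeast mutant is measured after compound exposure. Values represent inhibition relative to vehicle.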

[6] = NCI Yeast Anticancer Drug Screen. Data for the mlh1 rad18 strain (AID 175); settings: S. cerevisiae mlh1 rad18 strain growth inhibition; at 50.0 µM; hits give high values
Outline: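 Read-out is yeast growth inhibition, calculated against vehicle-only controls. The compound was applied to a strain engineered with DNA damage repair alterations.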

Measured: growth inhibition

Nc1c([N+](=O)[O-])cc(F)cc1C(F)(F)F
inactive: [1] -5.5% | [2] -17.6% | [3] 3.6% | [4] -14.9% | [5] 5.4% | [6] 6.7%

CCN(C(=N)C#N)c1ccccc1
inactive: [1] 29.8% | [2] 13.2% | [3] 10.1% | [4] 24.4% | [5] 29.9% | [6] 27.1%

Cc1ccc(N=CC=C2C=CN(O)C=C2)nc1
inactive: [1] -8% | [2] -10.9% | [3] -0.85% | [4] -19.2% | [5] -19.1% | [6] -10.5%

CNC(=O)c1ccccc1Cl
inactive: [1] -0.55% | [2] 6.9% | [3] 10.8% | [4] 4.65% | [5] 3.9% | [6] 19.2%

CN1C(=O)N(C)C2(CCN(CC(CC3OCCO3)c3ccc(F)cc3)CC2)C1=O (centres undefined)
inactive: [1] -15.8% | [2] 7.85% | [3] 0.4% | [4] 2.5% | [5] -6.8% | [6] -1.55%

O=C(Nc1ccccc1)N1CCC[C@@H]2CCCC[C@@H]21
inactive: [1] 3.2% | [2] -0.15% | [3] 0.7% | [4] -82.4% | [5] -6.8% | [6] -4.45%

COC1=NC2(C)C(C)=C(c3ccccc3)C1(C)c1ccccc12 (centres undefined)
inactive: [1] -12.2% | [2] -4.4% | [3] -14.6% | [4] -46.8% | [5] 7.25% | [6] -3.8%

CC[n+]1c([S-])nn(C)c1-c1cnccn1
inactive: [1] -2.8% | [2] -4.9% | [3] -9.05% | [4] -13.9% | [5] 24% | [6] -12.5%

Cc1cccc(-c2nc(-c3cnccn3)n(Cc3ccccc3)n2)c1
inactive: [1] -67.5% | [2] -46.9% | [3] -62% | [4] -39.6% | [5] -51.1% | [6] -61.2%

S=C1Cc2c(-c3ccc(Br)cc3)cc(-c3ccccc3)nc2-c2ccccc2N1
inactive: [1] 19.9% | [2] 14.7% | [3] 23.4% | [4] 20.6% | [5] 22.9% | [6] 23.2%

CC(O)CNC(=O)Nc1ccccc1 (centres undefined)
inactive: [1] -26.9% | [2] -26.8% | [3] -9.8% | [4] -5.25% | [5] 3.95% | [6] -17.6%

CC(=O)Oc1ccc(=O)[nH]c1
inactive: [1] 1.3% | [2] -11.9% | [3] 2.2% | [4] -18.4% | [5] 2.75% | [6] -48%

CNC(=O)NC1NC(=O)N(C)C1=O (centres undefined)
inactive: [1] 0.3% | [2] -12.7% | [3] -0.4% | [4] -14.6% | [5] -0.45% | [6] -12.7%

Cc1ccccc1C(C#N)/C(=N/NC(N)=S)C(=O)Nc1c(C)cccc1C (centres undefined)
inactive: [1] -36.5% | [2] -27.7% | [3] 2.5% | [4] -12.4% | [5] -17.2% | [6] -31.1%

COc1ccc(OC)c(NC(=O)SC(C)C)c1
inactive: [1] -5.3% | [2] -21.8% | [3] -9.45% | [4] 0.15% | [5] 18.2% | [6] -3.65%

CCOC(=O)N1CCNCCN(C(=O)OCC)CCNCC1
inactive: [1] -3.95% | [2] 2.3% | [3] -4.3% | [4] 0.7% | [5] -4.5% | [6] 24.1%

c1ccc(C2CCCN2)cc1 (centres undefined)
inactive: [1] 6% | [2] -12.4% | [3] -11% | [4] 6.25% | [5] -1.4% | [6] 4%

CCCCCCCC(=O)NC(O)C(Cl)(Cl)C(C)Cl (centres undefined)
inactive: [1] 31.1% | [2] -6.35% | [3] 3.35% | [4] -21.4% | [5] -1.55% | [6] 9.35%

CCCCOC(=S)Nc1ccc(S(=O)(=O)c2ccc(NC(=S)OCCCC)cc2)cc1
inactive: [1] 23.4% | [2] 0.15% | [3] 13.4% | [4] 9.35% | [5] -4.9% | [6] -9.65%
